The record followed here is PubChem BioAssay (NCI).

Experiment in all cases: NCI-60 one-dose screen, 48 h (100 = growth as untreated, 0 = no growth, -100 = all killed)
What all share (details): 10 µM unless noted

The test system of assay [1] is SK-MEL-2 melanoma.
The test system of assay [2] is EKVX NSCLC.
Assay [3] deals with SN12C renal.
The subject of assay [4] is UO-31 renal.
The subject of assay [5] is TK-10 renal.
Assay [6] has as its system ACHN renal.
Assay [7] relates to CAKI-1 renal.
In assay [8] the test system is A498 renal.
Assay [9] has as its system CCRF-CEM leukemia.
Assay [10] has as its system MOLT-4 leukemia.

About 83,000 compounds went through this panel and 20% of them were active in at least one assay; those are over-represented in the sample as a whole.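 Values shown are percent growth following 48 h exposure of cells in 96-well plates to a single concentration of compound; below 10 was considered active.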 Values without a mark were called inactive. The source made the active and inactive calls.

Regarding `NC(=O)c1ccc(NC(=O)c2oc3ccccc3c2-c2cnn(-c3ccccc3)c2)cc1`, the growth in assay [1] was 61.5% [50 µM]; in [2], 7.54% [50 µM] (active); in assay [3], 14.7% [50 µM]; in [4], -1.76% [50 µM] (active); in [5], 44.5% [50 µM]; in assay [6], -11.1% [50 µM] (active). The growth was -29.4% [50 µM] (active) in assay [7], 16.4% [50 µM] in [8], 73.1% [50 µM] in assay [9] and 61.2% [50 µM] in [10].
Consider `CC/C=C1/C(=O)C=C[C@@H]1C/C=C\CCCC(=O)OC`, for which the growth was 90.7% in assay [1]; 101% in assay [2]; 18.8% in assay [3]; 77.9% in assay [4]; 107% in assay [5]; 46.9% in assay [6]. Moreover, the growth in [7] is 60.6%; in assay [8], 102%; in assay [9], -6.12% (active); in assay [10] it was 3.09% (active).
For the molecule `Cn1ccnc1C(=O)/C=C/c1ccc(C(=O)Nc2ccc(F)cc2)cc1`, the growth in assay [1] is 74.6%; in assay [2], 26.6%; in assay [3] it was 14.3%; in assay [4], -14.2% (active); in assay [5] it was 13.1%; in [6] it was -49.9% (active). For the same molecule, the growth was 28.9% in assay [7], -9.36% (active) in assay [8], 2.27% (active) in [9] and 7.92% (active) in [10].
For the molecule `O=c1ccc2nc(C(F)(F)F)nn(-c3ccccc3)c-2c1`, the growth in [1] is 78.3%; in assay [2], 95.8%; in assay [3], 67.9%; in [4] it was 24%; in [5], -98% (active); in [6], -89% (active). In addition, the growth is 56% in [7], 80% in [8], -0.269% (active) in [9] and -20.5% (active) in assay [10].
For `COc1ccc2c(c1)c(-c1nc(-c3cn(C)c4ncccc34)cs1)cn2CCO`, the growth is 93% in [1]; 67.5% in assay [2]; 86.1% in assay [3]; 67.7% in [4]; 83% in assay [5]; 72.1% in [6]. Moreover, the growth in assay [7] is 88.7%; in assay [8], 49.3%; in [9], 43.3%; in [10], 58.2%.
Take `COc1cc(C(=O)C(=O)c2cc(OC)c(O)c(OC)c2)cc(OC)c1O`: the growth in [1] is 115%; in assay [2], 104%; in assay [3] it was 91.3%; in assay [4], 98.6%; in assay [5] it was 95.8%; in assay [6], 98%. For the same molecule, the growth is 105% in assay [7], 92.5% in [8], 88.3% in [9] and 108% in assay [10].
For the molecule `CCCCC(=O)Nc1ncc(Cc2ccccc2Cl)s1`, the growth in assay [1] was 55.8%; in [2] it was 57.6%; in assay [3], 42.4%; in assay [4] it was 44.6%; in assay [5] it was 62.8%; in assay [6] it was 61.4%. Also, the growth was 37.8% in [7], 48.5% in [8], 57.3% in [9] and 28.5% in assay [10].
Take `CCCCCCCCCCCCCCCCOC(=O)c1c(C)[nH]c(/C=C2\N=C(c3ccc[nH]3)C=C2OC)c1C`: the growth was -25.9% (active) in assay [1]; 68.3% in assay [2]; 55.9% in assay [3]; 30.4% in assay [4]; 18.8% in assay [5]; 48.8% in assay [6]. The growth in assay [7] is 15.4%; in assay [8], 33.9%; in assay [9] it was 50.4%; in assay [10], 91.9%.
In the case of `COc1cc(C2Cc3ncccc3-c3[nH]c(=O)c4cccnc4c32)cc(OC)c1OC` (stereo not given), the growth in assay [1] is 19.4%; in assay [2], 44.2%; in [3] it was 39.8%; in assay [4], 38.6%; in assay [5], 52.6%; in assay [6], 46.4%. In addition, the growth in [7] is 31.8%; in [8], -1.31% (active); in [9] it was 22.1%; in assay [10], 23.8%.
As to `COC(=O)/C=C1/SC(=Nc2cccc(Cl)c2)N(CCc2c[nH]c3ccc(O)cc23)C1=O`, the growth in [1] is -15.8% (active); in [2], 45.7%; in assay [3], 10%; in [4] it was 17.7%; in assay [5] it was 89.2%; in [6] it was 15.9%. The growth in assay [7] is 37.4%; in assay [8] it was 79.9%; in [9] it was 0.545% (active); in [10], -8.3% (active).
On to `O=C(OC[C@@H]1CO1)c1cccc2c(=O)c3ccccc3[nH]c12`, for which the growth in assay [1] is -70.8% (active); in assay [2], -16.8% (active); in assay [3], -46.9% (active); in [4] it was -20.7% (active); in assay [5], -6.41% (active); in assay [6], -41.2% (active). The growth in assay [7] was -13.2% (active); in assay [8], -44.4% (active); in assay [9] it was 2.83% (active); in assay [10] it was 1.32% (active).
`COc1ccc(C2CC(c3ccc4c(c3)OCO4)=Nc3c(N)ncnc3N2)cc1` (stereo not given): the growth in assay [1] was 72.6%; in [2] it was 119%; in [3], 111%; in assay [4], 89.4%; in assay [5], 118%; in assay [6], 101%. Further, the growth in [7] is 120%; in assay [8], 94.4%; in [9], 3.41% (active); in [10], 91.9%.
